Screening data: PubChem, Bradner/Qi Labs at DFCI
This excerpt belongs to a sample that is enriched for hits.
CBX7 AlphaScr – CBX7 inhibition, primary AlphaScreen | AID 1224903 | normalised signal (fraction of DMSO) (test concentration not listed) | 66,000 compounds, 1.1% hits | O95931 | AlphaScreen His6-CBX7 / biotin-H3K27me3 peptide binding; hits give low values; in the data active means normalised signal below about 0.5
Target sequence (O95931 whole entry, looked up): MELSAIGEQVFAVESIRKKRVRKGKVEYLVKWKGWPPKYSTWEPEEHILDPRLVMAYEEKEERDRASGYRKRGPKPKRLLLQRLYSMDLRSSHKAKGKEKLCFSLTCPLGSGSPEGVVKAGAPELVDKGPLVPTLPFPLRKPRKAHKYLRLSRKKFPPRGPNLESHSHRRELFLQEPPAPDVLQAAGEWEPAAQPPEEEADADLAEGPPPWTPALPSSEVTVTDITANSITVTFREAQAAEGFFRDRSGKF
Starred values were filed as active, the others as inactive; ! = a repeat was not active.

SMILES | CBX7 AlphaScr
CN(Cc1ccccc1)c1oc(COc2ccc(Cl)cc2)nc1C#N | 0.484*
Cc1ccccc1N(C)C(=O)Cn1nc(Cc2ccncc2)c2ccccc2c1=O | 1.01
CS(=O)(=O)CC[C@@H](C(=O)Nc1cccc(F)c1)N1Cc2ccccc2C1=O | 1.09
CCOC(=O)c1[nH]c2c(c1Cc1ccccc1)C(=O)CC(c1ccccc1Cl)C2 (stereo unspecified) | 0.913
O=C(NCc1ccccc1)c1ccc2c(c1)N(Cc1ccc(Cl)cc1)C(=O)c1ccccc1S2 | 0.955
COc1ccc(C2C(C(=O)NCc3ccc(F)cc3)CCC(=O)N2c2ccc(OC)cc2)cc1 (stereo unspecified) | 1.21
CN1CCN(c2oc(COc3ccc(F)cc3)nc2C#N)CC1 | 1.03
CCOC(=O)CSc1nnc(Cc2cc(=O)[nH]c(=O)[nH]2)n1-c1cc(C)ccc1C | 1.03
COc1ccc(-n2c(-c3ccc(C)cc3)cc3c2CC(C)(C)CC3=O)cc1 | 0.953
COc1ccc(CSc2cccc3cccnc23)cc1[N+](=O)[O-] | 0.852
COc1ccccc1C(=O)N(Cc1nc(-c2ccc(C)cc2)no1)C(C)C | 0.963
CCCC(=O)NC(c1ccc(C)cc1)c1cc(Cl)c2cccnc2c1O (stereo unspecified) | 0.72
Cc1cc(NC(=O)CSc2nnc(CNC(=O)c3c(F)cccc3Cl)o2)no1 | 0.0292*
CC(C)CC(=O)NC(c1cccs1)c1ccc2cccnc2c1O (stereo unspecified) | 0.102*
O=C(CSc1nnnn1-c1ccc(Cl)cc1)Nc1ccccc1-c1ccccc1 | 0.994
COc1ccc(-c2noc(CCC(=O)N(C)c3cc(C)ccc3C)n2)cc1 | 0.847
CCc1ccccc1NC(=O)CCc1c(C)nc2cc(-c3ccc(Cl)cc3)nn2c1C | 1.03
COc1cccc(-n2ccnc2SCC(=O)Nc2cccc(C)c2)c1 | 0.618
COc1ccc(C(=O)Nc2c(C(=O)c3ccc(Cl)cc3)oc3ccccc23)cc1 | 1.08
Cn1cnc(S(=O)(=O)NCc2ccccc2)c1 | 1.01
Cc1cc(OCC(O)CN2CCC(C)CC2)ccc1Cl (stereo unspecified) | 1.07
O=C(Nc1cccnc1)c1cc(-c2ccc(O)cc2)on1 | 1.08
CC(C)CC(=O)NC(c1ccccc1)c1ccc2cccnc2c1O (stereo unspecified) | 0.0438*
Cc1ccc(OCc2nc(C#N)c(N3CCC(C)CC3)o2)cc1 | 0.515
CC1CCN(c2nc(-c3ccccc3O)nc3ccccc23)CC1 | 1.04
SMILES | CBX7 AlphaScr
Cc1ccc(Nc2nc(-c3ccccc3)cs2)cc1Cl | 0.72
COc1cc(OC)cc(C(=O)Nc2nc(-c3ccccn3)cs2)c1 | 0*
C=C(C)Cn1c(C2CC(=O)N(c3c(C)cc(C)cc3C)C2)nc2ccccc21 (stereo unspecified) | 1.01
CC(=O)Nc1nc(C)c(-c2csc(Nc3ccc(N)cc3)n2)s1 | 0.469*
COc1ccc(C2C(Oc3ccccc3C)C(=O)N2c2ccc(C)c(C)c2)cc1OC (stereo unspecified) | 0.972
CCOc1ccc(NCc2nc3ccccc3n2CCOc2ccc(C)cc2)cc1 | 0.654
Cc1cccc(CCNC(=O)c2cn(C3CCCC3)c(=O)c3c2c2ccccc2n3C)c1 | 1.03
CN(c1ccccc1)S(=O)(=O)c1ccc(C(=O)Nc2nnc(-c3ccc(Cl)s3)o2)cc1 | 0.39*
C=CCc1ccccc1OCC(O)CN1CCN(c2ccc(C)cc2)CC1 (stereo unspecified) | 0.251*
CCOCCCNC(=O)c1cc2c(s1)CS(=O)(=O)C2 | 1.04
COC(=O)c1cccc(Nc2cc(C)nc3c(C)cc(C)cc23)c1 | 0.823
CCOC(=O)N1CCN(C(=O)C2CCN(C(=O)c3cc4sccc4n3CC)CC2)CC1 | 0.917
CC1CCN(Cc2nc(-c3ccccc3)no2)CC1 | 0.91
CCOC(=O)c1ccc2nc(NC(=O)c3ccc(C(=O)OC)cc3)sc2c1 | 1.07
Cc1ccc(Nc2c(-c3ccc(O)cc3)nc3c(C)cccn23)cc1 | 0.74
Cc1cccc(NC(=O)CSc2nnc(CNC(=O)COc3ccc(Cl)cc3)o2)c1 | 1.04
CCN(Cc1ccccc1)S(=O)(=O)c1ccc(C(=O)Nc2nnc(-c3ccc(OC)cc3)o2)cc1 | 1.18
CC1CCCCC1NC(=O)c1ccc2c(c1)N(Cc1ccccc1F)C(=O)CS2 (stereo unspecified) | 1.14
CCCCCn1c(CCCNC(=O)c2ccc(OC)c(OC)c2)nc2ccccc21 | 1.13
CN(CC(=O)Nc1c2c(nc3ccccc13)CCC2)Cc1ccccc1 | 0.947
Cc1ccc(OCc2nc(C#N)c(N3CCC(C(N)=O)CC3)o2)cc1 | 0.879
N#Cc1nc(COc2ccc(Cl)cc2)oc1N1CCOCC1 | 1.22
Cc1cc(C(=O)Nc2ccc(C)c(Cl)c2)n(-c2ccccc2)n1 | 1.08
COc1ccc(-c2nnc(NC(=O)c3ccc(S(=O)(=O)N(C)C)cc3)o2)c(OC)c1 | 0.582
COc1cccc(Nc2nc(-c3ccccc3F)nc3ccccc23)c1 | 0.331*
SMILES | CBX7 AlphaScr
COc1ccc(CNc2ccc(-c3nc4cc(C)ccc4s3)cc2)cc1OC | 1.11
O=C(C1CC1)N1CCc2cc(S(=O)(=O)Nc3ccc(OC(F)(F)F)cc3)ccc21 | 1.04
CCOc1ccc(NCc2nc3ccccc3n2CCOc2ccccc2)cc1 | 0.184*
CCC(CO)NCC(O)Cn1c(C)c(C)c2ccccc21 (stereo unspecified) | 0.734
CCCc1cc(-c2onc(C)c2-c2ccc3c(c2)OCCCO3)c(O)cc1OC | 0.681
CCOC(=O)c1[nH]c2c(c1C)C(=O)CC(c1cccc(OC)c1)C2 (stereo unspecified) | 1.08
CCOc1ccc2c(c1)c(=O)c(S(=O)(=O)c1ccccc1)cn2Cc1ccccc1Cl | 0.816
COc1ccc(-c2nnc(NC(=O)c3ccc(S(=O)(=O)N4CCCC4)cc3)o2)cc1 | 0.564
Brc1ccc(NCc2nc3ccccc3n2CCOc2ccccc2)cc1 | 1.04
O=C1CN(S(=O)(=O)c2ccc3c(c2)CCN3C(=O)C2CC2)CC(=O)N1CCc1ccccc1 | 1.04
N#Cc1nc(COc2ccc(Cl)cc2)oc1NCCCn1ccnc1 | 0.896
O=C(Nc1nnc(C2CC2)o1)c1ccc(S(=O)(=O)N2CCCCCC2)cc1 | 0.00107*
CCc1cc(-c2n[nH]c(C)c2-c2ccc3c(c2)OCCO3)c(O)cc1O | 0.685
COc1ccc(-n2cnc3cc(NCc4nc5ccccc5n4C)ccc32)cc1 | 0.405*
CCOc1ccc(-n2nc(C(=O)Nc3ccc(F)c(Cl)c3)c3ccccc3c2=O)cc1 | 1.04
CCCn1cnc2cc(NCc3ccc(C)cc3)ccc21 | 0.463*
COc1ccc(NC(=O)c2oc3ccc(S(=O)(=O)N4CC(C)CC(C)C4)cc3c2C)c(OC)c1 (stereo unspecified) | 1.02
O=C(CN1CCN(Cc2ccc(Cl)cc2)C1=O)NC1CCCC1 | 1.05
Cn1nc(-c2ccc(C(=O)N3CCCCC3)cc2)c2ccccc2c1=O | 0.984
COc1ccc(-n2cnc3cc(Nc4nnc(C)c5ccccc45)ccc32)cc1 | 1.3
CCc1c(-c2cccs2)nc2ccc(Br)cc2c1C(=O)O | 0.976
CCn1c(C(=O)N2CCC(C(=O)N3CCN(c4cccc(C)c4)C(C)C3)CC2)cc2sccc21 (stereo unspecified) | 0.445*
Cc1ccc(-c2n[nH]c3c2C(c2ccc(C)cc2)N(c2ccc(F)cc2)C3=O)cc1 (stereo unspecified) | 0.827
Cc1c(C)n(CC(O)CN2CCCCCC2)c2ccccc12 (stereo unspecified) | 1.01
CCN(CC)S(=O)(=O)c1ccc(C(=O)Nc2nnc(-c3ccccc3Cl)o2)cc1 | 1.01
O=C(Nc1ccc(Cl)c(-c2nc3ncccc3o2)c1)c1ccc(F)cc1 | 1.1
COC(=O)c1ccccc1S(=O)(=O)Nc1nn[nH]n1 | 1.01
CCCC(=O)N1CCC(=O)Nc2ccccc21 | 1.08
